IL1B secr inh = qHTS for Inhibitors of Inflammasome Signaling: IL-1-beta AlphaLISA Primary Screen. AID 743279, 2014. activity change, % at 57.5 µM. THP-1 LPS/ATP IL-1B secretion, AlphaLISA, 16 h; stronger effect = lower value. 360,000 tested, 4.7% active; in the data active = activity change below about -50%; inconclusive = mostly about -30% to -49%
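Secreted IL-1B measured by AlphaLISA bead assay after 16 h compound exposure of THP-1 cells; compounds (final up to 57.5 uM) added 1 h before LPS (250 ng/mL) and ATP (1.25 mM) stimulation; lower signal means less secretion.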
HT1080NT lethal = qHTS for induction of synthetic lethality in tumor cells producing 2HG: qHTS for the HT-1080-NT fibrosarcoma cell line; HT-1080-NT fibrosarcoma viability, CellTiter-Glo ATP luminescence, 48 h; Potency, µM (highest dose often 46.1 µM), for inactives: top-dose activity, negative = less viability, actives largely listed as cytotoxic; 360,000 tested, 1.6% active; AID 686970, 2013;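 also: NT is the 2HG producing partner of a matched IDH1 knockdown line; potency is read from the fitted curve at half-maximal effect; 0% = DMSO-treated cells and -100% = media-only wells without cells; nearly all actives have a fitted effect of over 55% in size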
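Compounds were tested in concentration-response format on HT-1080-NT cells for 48 hours at 37 degrees C. Cell viability came from CellTiter-Glo luminescence; curves were classified by r2, response magnitude and activity.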
TDP1 cell noCPT = qHTS for Inhibitors of human tyrosyl-DNA phosphodiesterase 1 (TDP1): qHTS in cells in absence of CPT | DT40 Tdp1-/- hTDP1 cells, no CPT, ATP luminescence, 48 h | Potency, µM (highest dose often 46.2 µM), inactives show at the top dose activity change, negative = growth inhibition, usual class: inhibitors | 420,000 tested, 15% active | AID 686978, 2013; also: potency is read from the fitted curve at half-maximal effect; nearly all actives have a fitted effect of over 55% in size
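Chicken DT40 Tdp1-/- cells complemented with human TDP1, screened without camptothecin (DMSO vehicle only), 400 cells/well. Compounds pin-transferred, cells incubated at 37 °C for at least 48 hr. Growth read as ATP-dependent luminescence (CellTiter-Glo, 30 min at RT).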
DT40 TDP1 CPT = qHTS for Inhibitors of human tyrosyl-DNA phosphodiesterase 1 (TDP1): qHTS in cells in presence of CPT. Potency, µM (series often up to 46.2 µM), without a hit: top-dose activity change, negative = growth inhibition, usual class: inhibitors. 420,000 tested, 12% active. chicken DT40 Tdp1-/-;hTDP1 cells + 20 nM CPT, ATP luminescence, 48 h. AID 686979, 2013; also: potency is read from the fitted curve at half-maximal effect; nearly all actives have a fitted effect of over 55% in size
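Chicken DT40 Tdp1-/- cells complemented with human TDP1, 400 cells/well, exposed to compounds plus 20 nM camptothecin for at least 48 h at 37 C; viability read as ATP content by CellTiter-Glo luminescence.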
ELG1 DNA repair = qHTS screen for small molecules that inhibit ELG1-dependent DNA repair in human embryonic kidney (HEK293T) cells expressing luciferase-tagged ELG1. HEK293T ELG1-luciferase reporter, luminescence, 16 h; DNA damage induced by 5-fluorouridine. Potency, µM (titrated, usually from 46.1 µM), without a hit: at the highest dose activity change, negative = inhibition, most hits filed as inhibitors. 330,000 tested, 2.3% active. AID 504467, 2011; also: potency is read from the fitted curve at half-maximal effect; nearly all actives have a fitted effect of over 55% in size
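In this reporter screen, reduction of luminescence relative to DMSO vehicle indicated activity. Compounds and 5-fluorouridine were added together to 2,000 cells per well, incubated for 16 hr at 37 °C, then developed with ONE-Glo.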
HT1080 IDH1KD tx = qHTS for induction of synthetic lethality in tumor cells producing 2HG: qHTS for the HT-1080-IDH1KD cell line. Potency, µM (highest dose often 46.1 µM), for inactives: top-dose activity, negative = toxicity, most hits filed as cytotoxic. 360,000 tested, 2% active. HT-1080 IDH1 knockdown viability, ATP luminescence, 48 h. AID 686971, 2013;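 also: potency is read from the fitted curve at half-maximal effect; 0% = DMSO wells and -100% = cell-free medium wells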
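In this qHTS, HT-1080 cells depleted of IDH1 are exposed for 48 h at 37 °C to compound titrations. Toxicity is scored from CellTiter-Glo luminescence, with DMSO as full viability and medium alone as none.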
* = called active by the depositor; i = inactive; ? = inconclusive; / = not tested or not shown; [ ] = another dose, or the depositor's remark. This is a sample that favours compounds with a hit; in the whole collection about 19% have one here. Unless noted, calls follow the shape of the dose curve; as a rule, active = well fitted curve in the direction sought with a large enough effect; inconclusive = small, poorly fitted or top-dose-only effect, or another doubt; inactive = no such curve, though single readings can be large; an effect the other way counts as inactive or inconclusive. Unless noted, % is scaled to controls: 0 for no effect and ±100 for the full control effect.

SMILES	IL1B secr inh	HT1080NT lethal	TDP1 cell noCPT	DT40 TDP1 CPT	ELG1 DNA repair	HT1080 IDH1KD tx
CCN(CC)C(=O)c1ccc(COc2ccccc2Cl)o1	-12	6%	16µM*	-20%	17%	-9%
CCOC(=O)c1ccc(NC(=O)CN2C(=O)C(C)SC(C)C2=O)cc1 (stereo unspecified)	4	5%	-7%	0%	16%	0%
CN(CC(=O)Nc1ccc(F)c(Cl)c1)S(=O)(=O)c1ccc2c(c1)n(C)c(=O)c(=O)n2C	-2	-5%	?	?	1%	-3%
O=C(C1=C[C@H](c2ccc3c(c2)OCO3)C[C@H](OCCCCO)O1)N1CCN(Cc2ccc3c(c2)OCO3)CC1	?	3%	18µM*	?	?	-1%
CCOC(=O)N1CCC(NC(=O)c2cn(-c3ccc(OC)cc3)c(=O)c3ccccc23)CC1	-21	-8%	?	-14%	-14%	0%
CCCS(=O)(=O)c1c(S(=O)(=O)CCC)c2cnccn2c1C(=O)c1ccc(OC)cc1	-4	-9%	?	-10%	-2%	0%
CCCOC(=O)c1ccc(NC(=O)Cn2nnc3sc4c(c3c2=O)CCC(C(C)(C)C)C4)cc1 (stereo unspecified)	/	/	8.2µM*	18µM*	/	/
CCCCNc1ncnc2oc(-c3ccco3)c(-c3ccco3)c12	/	/	6.3µM*	6.3µM*	/	/
O=C(C1=C[C@@H](c2ccc3c(c2)OCO3)C[C@@H](OCCCCO)O1)N1CCN(Cc2ccc3c(c2)OCO3)CC1	-26	-5%	?	?	0%	-2%
O=c1cc(-c2ccc(F)cc2)nc(SCc2nc(-c3cccc(Cl)c3)no2)[nH]1	/	/	?	-8%	/	/
COc1ccc(C(=O)NCC2(N3CCN(C)CC3)CCCCC2)cc1	/	/	6%	2%	/	/
Cc1ccc(NC(=O)C(Cc2ccccc2)N2C(=O)C3C4CCC(C4)C3C2=O)cc1Cl (stereo unspecified)	-11	-15%	?	?	18µM*	-25%
CCN1CCN(c2ccc(S(=O)(=O)N3CCCCC3)cc2NC(=O)/C=C/c2cccc(OC)c2OC)CC1	i	-21%	16µM*	?	20%	-5%
Cc1cccc(-c2nc(CSc3nncn4c3cc3sccc34)c(C)o2)c1	/	/	?	-96%	/	/
CC(C)c1ccc(/C=C/C(=O)Nc2nncs2)cc1	-6	-21%	13µM*	?	?	-29%
Cc1ccc(O)c(NC(=S)NC(=O)c2ccccc2Cl)c1	-58*	?	?	?	2%	?
CCn1c(=O)n(CC)c2cc(N3CCCC3)c(NC(=O)c3ccccc3OC)cc21	-53*	?	5.8µM*	6.5µM*	?	?
O=C(Nc1ccc(N2CCOCC2)cc1)c1csc(COCCO)n1	-8	0%	-13%	-20%	/	6%
COC(=O)c1ccc2c(=O)n(CCCCCC(=O)NC(C)C)c(=O)[nH]c2c1	6	-13%	21µM*	?	15%	24%
Cc1ccc(N=C2NC(=O)/C(=C/c3cccn3C)S2)cc1C	20	-1%	9.2µM*	21µM*	?	-20%
COc1cc(SC)ccc1C(=O)Nc1cc(C)c(OCC(=O)N2CCOCC2)c(C)c1	15	2%	23µM*	?	15µM*	2%
CC(C)(C)OC(=O)[C@H](Cc1ccccc1)NC(=O)c1[nH]cnc1C(=O)Nc1ccc(Cl)cc1	-59*	?	?	?	?	?
O=C(/C=C/c1ccc(O)cc1)c1ccc(NC2=C(N3CCCCC3)C(=O)c3ccccc3C2=O)cc1	?	-19%	1.6µM*	1.3µM*	2%	?
O=C(CCCOc1ccc(Br)cc1)Nc1ccc(S(=O)(=O)N2CCOCC2)cc1	?	?	16µM*	?	?	?
Fc1ccc(CNc2ncnc3c2cnn3-c2ccccc2)cc1	-9	?	?	?	/	-29%
SMILES	IL1B secr inh	HT1080NT lethal	TDP1 cell noCPT	DT40 TDP1 CPT	ELG1 DNA repair	HT1080 IDH1KD tx
O=[N+]([O-])c1ccc(N2CCN(C(=S)NC3CCCCC3)CC2)cc1	-78*	-12%	9.2µM*	16µM*	?	-21%
COc1cccc(OC(=O)CSc2nnc(-c3ccc4c(c3)OCO4)o2)c1	/	/	-12%	-12%	/	/
C#CCOCCOCCOCCNc1nc(N2CCOCC2)nc(N2CCN(C(=O)CCCCCCCCCCNC(=O)Cn3cc(CCCCCN)nn3)CC2)n1	-28	3%	-17%	1%	-17%	-3%
Cn1cc(C=CC(=O)O)c2nccnc21	45	0%	6%	-4%	/	16%
COc1cc(C(=O)NCC(=O)NNC(=O)C2COc3ccccc3O2)cc(OC)c1OC (stereo unspecified)	10	0%	28%	-4%	3%	5%
O=C(N/N=C\c1ccc(-c2ccc([N+](=O)[O-])cc2)o1)c1ccc2c(c1)OCO2	4	10%	-17%	-24%	22%	11%
CC(C)(C)c1ccc(S(=O)(=O)NC(=O)C2(C)CCN2C(=O)C2(c3ccccc3)CC2)cc1 (stereo unspecified)	0	9%	-7%	-9%	/	6%
COc1ccccc1C(=O)NCCC(=O)NC1CCC(C)CC1 (stereo unspecified)	-15	0%	-15%	0%	?	9%
CCn1nnnc1SCC(=O)N1c2ccccc2Sc2ccccc21	-20	-7%	?	?	3%	-5%[9.24 µM]
O=C(CSc1nc2sc3c(c2c(=O)n1-c1ccccc1)CCCC3)NCc1ccco1	-3	-5%	?	15µM*	-1%	-2%
O=C(CCC(=O)N1CC2CCCN2c2ccccc21)NCc1ccccc1F (stereo unspecified)	/	/	18µM*	12µM*	/	/
CC(C)c1ccc(S(=O)(=O)/N=C2\C=C(NS(=O)(=O)c3ccccc3)C(=O)c3ccccc32)cc1	22	-27%	?	?	?	?
COc1ccc2cc(CN(Cc3ccco3)C(=S)NCC3CCCO3)c(=O)[nH]c2c1 (stereo unspecified)	19	2%	?	?	23µM*	9%
CCN(CC)CCNC(=O)c1ccc(NC(=O)c2ccccc2-c2ccc(C(F)(F)F)cc2)cc1	-67*	23µM*	?	18µM*	5%	18µM*
Cc1ccccc1Cn1ccc(NC(=O)c2cnn3c(C(F)(F)F)cc(-c4ccco4)nc23)n1	-14	-7%	15µM*	?	7.9µM*	3%
CCC(Sc1nc2cc(OC)c(OC)cc2c(=O)n1CCc1ccc(OC)c(OC)c1)C(=O)NCCOC (stereo unspecified)	0	-3%	?	-28%	18µM*	-4%

High-throughput results from PubChem BioAssay.
